Source: PubChem
RMI FANCM FP = disruptors of RMI1/RMI2 association with MM2 peptide – biochemical, fluorescence polarization, human, primary screen. RMI core complex (RMI1/RMI2) binding to FANCM MM2 peptide, human. RMI core complex with F-MM2 peptide; stronger effect = lower value. FP signal (polarization) at 33 µM. 70,000 compounds, 0.58% hits; in the data active means FP signal below about 40
An asterisk follows results filed as active; ! = repeats disagree. Only a selection was taken, and hits are over-represented in it overall.

SMILES	RMI FANCM FP
Cc1ccc(CSc2nccn3nc(-c4ccc(C)cc4)cc23)cc1	66
Cc1cc(=O)[nH]c(-n2nc(C)cc2NC(=O)/C=C/c2ccc3c(c2)OCO3)n1	54
c1cn2c(n1)NCC2	-22*
O=C(NNC(=O)c1csc(Cc2ccsc2)n1)Nc1ccccc1	54
NC(=O)C[n+]1ccc2ccccc2c1	12*
COc1ccccc1-n1c(CNC(=O)COc2ccccc2)nnc1SCC(=O)Nc1nnc(C)s1	63
O=C(NCC(c1cccs1)S(=O)(=O)c1cccs1)Nc1cccc(Cl)c1 (stereo not given)	52
Cc1ccc(S(=O)(=O)N=C2C=CC(=NS(=O)(=O)c3ccc(C)cc3)C=C2)cc1	0*
CCOC(=O)c1c(NC(=O)c2ccc(Br)s2)sc(C)c1C	79
CCOC(=O)c1c(C)n(-c2ccccc2)c2ccc(OC(=O)c3ccccc3NC(=O)c3ccc(Cl)cc3)cc12	61
Cc1cc(-c2ccc(NC(=O)c3ccc4ncsc4c3)c(C)c2)ccc1NC(=O)c1ccc2ncsc2c1	63
CCNc1cc(C)nc(Nc2ccc(NC(=O)c3cc4ccccc4oc3=O)cc2)n1	86
Cc1onc(-c2ccccc2Cl)c1C(=O)Nc1ccc2c(c1)OCC(C)(C)C(=O)N2	66
CC(C)N1CCc2c(sc(N)c2C(N)=O)C1	-30*
COc1ccc(-c2cccc(NC(=O)c3ccccc3C(F)(F)F)c2)nn1	53
O=C(O)Cc1csc(Nc2cccc(C(F)(F)F)c2)n1	68
COC(=O)/C(C#N)=C\c1cc([N+](=O)[O-])ccc1N1CCCC1	95
COc1ccc(-c2ccc(N3CCN(C(=O)CCSc4ccccc4)CC3)nn2)cc1	69
NC(=O)c1ccc[n+](CC(=O)c2ccc(Cl)c(Cl)c2)c1	62
COc1cc(C(=O)Oc2c(Cl)cc(Cl)cc2C=Nc2cc(C)c(C)cc2C)cc(OC)c1OC	97
CCOc1ccc(-c2csc(/C(C#N)=C/C(Br)=C\c3ccccc3)n2)cc1	61
Cc1ccc(C)c(OCC(=O)N2CCC(C)CC2)c1	67
COc1ccc(CC(=O)NCC(c2cccc3ccccc23)N(C)C)cc1 (stereo not given)	51
CCN(CC)c1ccc(N2CCN(S(=O)(=O)c3ccc(F)cc3)CC2)nn1	57
CS(=O)(=O)c1cccc(S(=O)(=O)Nc2nc3ccccc3s2)c1	53
SMILES	RMI FANCM FP
CCN1C(=O)c2ccc(NC(=O)CCSc3ccccc3)c3cccc1c23	100
COc1cn(CC(=O)Nc2cccc3ccccc23)c(CN2CCN(c3ccc(F)cc3)CC2)cc1=O	35*
Nc1ccc(O)c(C(=O)O)c1	55
Cn1ccnc1SCc1cc(=O)c(OC(=O)C2(c3ccc(Cl)cc3)CCCC2)co1	53
CC(C)(C)C(=O)Nc1sc2c(c1C#N)CCCC2	58
O=C1NC(=Nc2ccccc2)S/C1=C/C=C/c1ccco1	27*
O=C(Cc1cccc2ccccc12)NCc1ccsc1	66
CCSc1nnc(CCc2c(C)[nH]c(=O)n(C)c2=O)o1	58
CCOc1nn(CC)cc1C(=O)N1CCN(c2ccccc2Cl)CC1	57
O=C1c2ccc([N+](=O)[O-])cc2C(=O)N1CNc1ccc(Oc2ccccc2)cc1	52
O=C(Cc1csc(SCc2ccc(Br)cc2)n1)NCc1cccs1	80
C=Cc1c(C)c2cc3[nH]c(cc4nc(cc5nc(cc1[nH]2)C(C)=C5CCC(=O)O)C(CCC(=O)O)=C4C)c(C)c3C=C	40
CCOC(=O)c1c(N=c2oc3c(OC)cccc3cc2C(=O)Nc2ccc(C)cc2)sc2c1CCCC2	58
COc1ccc(C(=O)NCCN2CCOC(c3ccccc3)C2)cc1OC (stereo not given)	76
S=c1nccc(-c2ccc(-c3cccs3)s2)[nH]1	33*
COC(=O)c1c(NC(=O)CSc2nc3scc(-c4ccco4)c3c(=O)n2-c2ccccc2)sc2c1CCC2	78
CCCNC(=O)C(=O)NCC1CCN(Cc2cccs2)CC1	72
CCc1ccc(S(=O)(=O)N2CCN(c3ccc4nnc(C5CC5)n4n3)CC2)cc1	69
O=C(c1ccccc1)c1ccc2c3c(cccc13)CC2	62
O=C(NCCCN1CCN(c2ccccc2)CC1)C(=O)NCc1ccc(Cl)cc1	64
CC(C)Oc1ccc(C(=O)Nc2nnc(-c3ccc4c(c3)OCO4)o2)cc1	62
CCN(CC)CCN(C(=O)c1ccc(S(=O)(=O)N(CC)c2ccccc2)cc1)c1nc2cc3c(cc2s1)OCCO3	40*
O=c1nc2s/c(=C/c3ccccn3)c(=O)n2nc1-c1ccccc1	21*
CCCN1CCCc2cc(CCNC(=O)COc3ccc(Cl)cc3)ccc21	71
COc1ccc(N2C(=O)C3C4C=CC(O4)C3C2=O)cc1 (stereo not given)	56
CSc1ccc(C(=O)Nc2sc3c(c2C(N)=O)CCC(C)C3)cc1 (stereo not given)	67
O=C(Nc1ccc(SCc2ccncc2)nn1)C1CC1	65
N/C(CC(=O)Nc1ccc(F)c(F)c1F)=N/O	35*
NC(=O)C1Cc2ccccc2N1C(=O)Nc1cccs1 (stereo not given)	28*
COc1ccc(CCNc2cc(C)c(C#N)c3nc4ccccc4n23)cc1OC	52
